Results from PubChem BioAssay (NCATS).
Inconclusive results are not listed. Active and inactive are the calls of the source. Unless noted, the call rests on the fitted dose curve.

Tests used:
[1] = target: Peroxisome proliferator-activated receptor delta (Homo sapiens) (UniProt Q03181); assay: qHTS assay for small molecule agonists of peroxisome proliferator-activated receptor delta signaling (AID 588534);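 further: 0% = DMSO basal wells and 100% = positive control agonist at 10 µM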
Method in brief: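 Cell-based beta-lactamase reporter assay run in agonist mode: cells seeded and incubated 5 hrs at 37 C, compounds added and incubated 18 hrs at 37 C. CCF4 dye fluorescence read after 2 hrs at RT; EC50 and efficacy from Hill fits.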

[2] = qHTS assay for small molecule antagonists of peroxisome proliferator-activated receptor delta signaling (AID 588535; active means well fitted inhibition curve with a large enough effect in the signal ratio, with a control signal flat, not every such curve was filed as active; the % refers to the signal ratio;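 on max response: cells co-treated with a PPAR-delta agonist as stimulator during compound exposure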); conditions: HEK293T PPARd-UAS-bla, beta-lactamase FRET ratio, 18 h; 460 nm channel
Method in brief: (§1)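 Cells were seeded at 4000 per well in assay medium containing 2% charcoal/dextran FBS and held 5 hrs at 37 C. Compounds were then added for 18 hrs. CCF4 substrate was applied for 2 hrs at room temperature before fluorescence reading.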

[3] = target: Peroxisome proliferator-activated receptor delta (Homo sapiens) (UniProt Q03181); assay: as above
Method in brief: as §1

[4] = target: Vitamin D3 receptor (Homo sapiens) (UniProt P11473); assay: qHTS assay for small molecule antagonists of vitamin D receptor signaling (AID 588541); further: potency means the concentration at half of the fitted maximal effect
Vitamin D3 receptor (Homo sapiens), sequence (P11473 whole entry, looked up): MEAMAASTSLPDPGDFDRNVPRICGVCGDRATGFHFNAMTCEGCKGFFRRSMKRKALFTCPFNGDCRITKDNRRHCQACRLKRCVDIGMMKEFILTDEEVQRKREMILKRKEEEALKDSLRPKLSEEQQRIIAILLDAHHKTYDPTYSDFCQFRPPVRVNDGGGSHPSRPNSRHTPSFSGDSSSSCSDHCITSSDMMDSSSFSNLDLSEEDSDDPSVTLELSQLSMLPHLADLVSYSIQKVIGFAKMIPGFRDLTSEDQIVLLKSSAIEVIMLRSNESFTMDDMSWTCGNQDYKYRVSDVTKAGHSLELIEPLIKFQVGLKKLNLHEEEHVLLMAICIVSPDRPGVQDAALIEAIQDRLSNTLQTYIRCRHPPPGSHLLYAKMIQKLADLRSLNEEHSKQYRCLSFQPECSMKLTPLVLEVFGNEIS
Method in brief: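 VDR-UAS-bla HEK293T cells in 2% charcoal-stripped FBS were stimulated with 1-alpha,25-dihydroxyvitamin D3 (3 nM final) plus compound for 16 h at 37 C. The beta-lactamase CCF4 readout was normalized to 50 nM agonist and DMSO, and Hill fits gave IC50.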

[5] = target: Vitamin D3 receptor (Homo sapiens) (UniProt P11473); assay: qHTS assay for small molecule agonists of vitamin D receptor signaling (AID 588543);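 further: 0% = DMSO basal and 100% = reference agonist control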
Method in brief: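 VDR-UAS-bla HEK293T cells, 2000/well, 2% charcoal-stripped FBS; compound titration 16 h at 37 C; CCF4 beta-lactamase ratio read. Normalized to 50 nM 1-alpha,25-dihydroxyvitamin D3 (100%) and DMSO; Hill fit gives EC50, efficacy.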

[6] = target: Thyroid hormone receptor beta (Homo sapiens) (UniProt P10828); assay: qHTS assay for small molecule agonists of thyroid hormone receptor beta signaling (AID 588545);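 further: 0% = DMSO only and 100% = 10 nM T3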
Thyroid hormone receptor beta (Homo sapiens), sequence (P10828 whole entry, looked up): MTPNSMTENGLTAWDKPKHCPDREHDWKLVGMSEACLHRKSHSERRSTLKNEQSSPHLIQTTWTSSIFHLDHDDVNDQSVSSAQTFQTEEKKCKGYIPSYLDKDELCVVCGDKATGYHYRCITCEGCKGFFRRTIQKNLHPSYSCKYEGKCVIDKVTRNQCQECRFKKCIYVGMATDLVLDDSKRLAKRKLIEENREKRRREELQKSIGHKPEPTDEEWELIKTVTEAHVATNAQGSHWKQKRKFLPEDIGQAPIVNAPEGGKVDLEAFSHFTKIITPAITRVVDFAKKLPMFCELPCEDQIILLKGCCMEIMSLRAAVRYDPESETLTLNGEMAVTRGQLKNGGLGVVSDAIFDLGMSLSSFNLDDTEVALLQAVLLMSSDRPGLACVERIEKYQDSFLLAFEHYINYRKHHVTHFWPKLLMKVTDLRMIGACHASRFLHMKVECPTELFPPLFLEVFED
Method in brief: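 Stimulation of a TR-driven beta-lactamase reporter was quantified in GripTite HEK 293 cells. Compound series ran for 18 hrs; curves were normalized to T3 and DMSO controls and fitted to yield EC50.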

[7] = qHTS assay for small molecule antagonists of retinoid X receptor alpha signaling (AID 588546; active means well fitted inhibition curve with a large enough effect in the signal ratio, with a control signal flat, not every such curve was filed as active; the % refers to the signal ratio;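 further: cells stimulated with 9-cis-retinoic acid as agonist; on the % scale 0 is the no-effect control and ±100 the full control effect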); conditions: HEK293T RXRa-UAS-bla, beta-lactamase ratio, antagonist mode; measured here: W530 green channel, cytotoxicity proxy
Method in brief: (§2)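 Beta-lactamase reporter inhibition, read as CCF4 fluorescence ratio (ex 405, em 460/530 nm) after 2 h at RT. HEK293T UAS-bla cells, 2500/well, were stimulated with 9-cis-RA at 500 or 100 nM final alongside test compound for 18 h at 37 C.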

[8] = target: Retinoic acid receptor RXR-alpha (Homo sapiens) (UniProt P19793); assay: as above; conditions: HEK293T RXRa-UAS-bla, beta-lactamase ratio, antagonist mode
Retinoic acid receptor RXR-alpha (Homo sapiens), sequence (P19793 whole entry, looked up): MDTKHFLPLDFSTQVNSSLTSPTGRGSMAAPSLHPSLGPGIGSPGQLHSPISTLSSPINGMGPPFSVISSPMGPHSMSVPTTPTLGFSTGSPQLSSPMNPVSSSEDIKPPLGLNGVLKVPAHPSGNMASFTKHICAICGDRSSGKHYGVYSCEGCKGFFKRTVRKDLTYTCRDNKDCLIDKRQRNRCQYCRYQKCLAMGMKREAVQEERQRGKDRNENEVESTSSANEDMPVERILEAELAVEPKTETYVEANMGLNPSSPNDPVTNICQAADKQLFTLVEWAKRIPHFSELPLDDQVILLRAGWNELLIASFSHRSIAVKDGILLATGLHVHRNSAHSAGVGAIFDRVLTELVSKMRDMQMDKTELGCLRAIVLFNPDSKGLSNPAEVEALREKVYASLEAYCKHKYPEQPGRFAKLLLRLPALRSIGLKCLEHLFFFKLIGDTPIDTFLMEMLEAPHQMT
Method in brief: as §2

[9] = qHTS assay for small molecule activators of the p53 signaling pathway (AID 651743; active means well fitted activation curve with a large enough effect in the signal ratio, not every such curve was filed as active; the % refers to the signal ratio; further: series mostly up to about 92 µM; % of control where 0% means no effect); conditions: HCT-116 p53RE-bla, beta-lactamase FRET ratio, 16 h; activation: stronger effect = higher value
Method in brief: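 HCT-116 p53RE-bla, 4,000 cells/well; 5 h settle; cpd/DMSO 16 h, 37 C; LiveBLAzer B/G 2 h RT; fluorescence intensity.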

[10] = target: Peroxisome proliferator-activated receptor alpha (Homo sapiens) (UniProt Q07869); assay: qHTS assay for small molecule agonists of the peroxisome proliferator-activated receptor alpha (PPARalpha) signaling pathway (AID 651778; active means well fitted curve in the direction sought with a large enough effect; an effect the other way counts as inactive or inconclusive; further: % of control where 0% means no effect); conditions: PathHunter PPARalpha complementation, chemiluminescence, 6 h; max response: stronger effect = higher value
Peroxisome proliferator-activated receptor alpha (Homo sapiens), sequence (Q07869 whole entry, looked up, the tested form may be a part): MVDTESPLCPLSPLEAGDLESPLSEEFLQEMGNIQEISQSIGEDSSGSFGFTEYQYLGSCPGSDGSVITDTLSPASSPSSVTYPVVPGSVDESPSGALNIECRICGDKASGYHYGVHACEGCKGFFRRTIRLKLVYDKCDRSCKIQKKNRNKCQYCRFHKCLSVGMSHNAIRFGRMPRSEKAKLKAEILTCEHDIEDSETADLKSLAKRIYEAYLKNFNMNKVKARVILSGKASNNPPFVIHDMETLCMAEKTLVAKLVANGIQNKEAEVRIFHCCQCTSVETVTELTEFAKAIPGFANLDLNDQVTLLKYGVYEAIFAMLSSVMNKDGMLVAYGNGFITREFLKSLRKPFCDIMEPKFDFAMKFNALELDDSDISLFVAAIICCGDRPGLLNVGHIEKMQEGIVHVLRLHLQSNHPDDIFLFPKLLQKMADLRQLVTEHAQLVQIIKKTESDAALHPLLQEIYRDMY
Method in brief: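 Enzyme-fragment complementation assay in which ligand-bound PPARalpha translocates and forms an active enzyme that generates chemiluminescence. Cells were plated overnight, exposed to compound for 6 hr at 37 C, and then given detection reagent for 60 min at room temperature.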

[11] = qHTS assay for small molecule agonists of the antioxidant response element (ARE) signaling pathway measured by Nrf2-dependant transcriptional activity - cell viability counter screen (AID 720653; active means well fitted curve in the direction sought with a large enough effect in the repeat runs; an effect the other way counts as inactive or inconclusive; further: on the % scale 0 is the no-effect control and ±100 the full control effect); conditions: ARE-bla HepG2 viability, CellTiter-Glo ATP luminescence, 16 h; max response: stronger effect = lower value
Method in brief: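 ARE-bla HepG2 cells treated with compounds for 16 h at 37C; this counter screen measures viability as intracellular ATP by CellTiter-Glo luminescence after 30 min at room temperature.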

[12] = qHTS assay for cell viability of HEK293 cells (AID 743288; active means well fitted curve in the direction sought with a large enough effect; an effect the other way counts as inactive or inconclusive; further: on the % scale 0 is the no-effect control and ±100 the full control effect; nearly all actives have a fitted effect of over 50% in size); conditions: ATP luminescence (CellTiter-Glo), 18 h; max response: stronger effect = lower value
Method in brief: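 Parental HEK293 cells, 2,000 per well, preincubated at least 5 h at 37 C, then exposed to compounds in DMSO for 18 h at 37 C. Viability by CellTiter-Glo ATP luminescence after 30 min at room temperature.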

[13] = qHTS assay for cell viability of the p53RE-bla HCT-116 cell line (AID 743292; active means well fitted curve in the direction sought with a large enough effect; an effect the other way counts as inactive or inconclusive; further: on the % scale 0 is the no-effect control and ±100 the full control effect; nearly all actives have a fitted effect of over 55% in size)
Method in brief: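 HCT-116 p53RE-bla cells seeded 4,000/well; 5 h at 37 C; compound (DMSO) added; 16 h at 37 C; CellTiter-Glo added, 30 min RT; luminescence read.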

[14] = target: Glucocorticoid receptor (Homo sapiens) (UniProt P04150); assay: qHTS assay for small molecule agonists of glucocorticoid receptor signaling (AID 588532; active means well fitted curve in the direction sought with a large enough effect in the signal ratio, with a control signal flat; the % refers to the signal ratio;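 further: 100% = dexamethasone at 0.1 µM and 0% = DMSO only wells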); conditions: HeLa MMTV-bla, beta-lactamase ratio, agonist, 18 h; activation: stronger effect = higher value, percent of dexamethasone control, DMSO zero
Glucocorticoid receptor (Homo sapiens), sequence (P04150 whole entry, looked up): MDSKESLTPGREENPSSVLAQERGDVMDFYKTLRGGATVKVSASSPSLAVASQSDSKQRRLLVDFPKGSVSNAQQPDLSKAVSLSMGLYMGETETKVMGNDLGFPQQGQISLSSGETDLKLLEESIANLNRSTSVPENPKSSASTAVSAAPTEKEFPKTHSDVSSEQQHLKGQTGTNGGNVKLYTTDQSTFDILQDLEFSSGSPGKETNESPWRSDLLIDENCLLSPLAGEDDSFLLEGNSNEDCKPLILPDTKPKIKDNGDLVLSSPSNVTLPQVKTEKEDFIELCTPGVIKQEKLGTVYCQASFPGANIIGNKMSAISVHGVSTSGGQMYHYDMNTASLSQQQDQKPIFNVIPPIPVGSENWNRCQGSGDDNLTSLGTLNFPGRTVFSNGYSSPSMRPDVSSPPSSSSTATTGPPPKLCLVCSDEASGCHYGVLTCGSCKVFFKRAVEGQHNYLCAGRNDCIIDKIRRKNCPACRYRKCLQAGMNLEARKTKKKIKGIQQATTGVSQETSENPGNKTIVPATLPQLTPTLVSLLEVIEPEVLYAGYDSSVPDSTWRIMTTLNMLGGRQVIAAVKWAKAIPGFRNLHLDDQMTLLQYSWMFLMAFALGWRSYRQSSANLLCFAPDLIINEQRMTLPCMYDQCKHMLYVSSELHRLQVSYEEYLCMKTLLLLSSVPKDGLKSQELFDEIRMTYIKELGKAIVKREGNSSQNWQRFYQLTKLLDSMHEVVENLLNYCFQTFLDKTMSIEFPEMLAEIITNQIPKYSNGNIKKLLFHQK
Method in brief: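 MMTV-bla HeLa beta-lactamase reporter cells in 1% charcoal/dextran FBS medium, compounds up to 92 uM for 18 h at 37 C, CCF4 readout; normalized to 0.1 uM dexamethasone (100%), EC50 and efficacy from Hill fits.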

[15] = target: Peroxisome proliferator-activated receptor gamma (Homo sapiens) (UniProt P37231); assay: qHTS assay for small molecule agonists of peroxisome proliferator-activated receptor gamma signaling (AID 588536; active means well fitted curve in the direction sought with a large enough effect in the signal ratio, with a control signal flat, not every such curve was filed as active; the % refers to the signal ratio; further: potency means the concentration at half of the fitted maximal effect;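 on activation: 0% = DMSO basal wells and 100% = rosiglitazone at 2 µM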)
Peroxisome proliferator-activated receptor gamma (Homo sapiens), sequence (P37231 whole entry, looked up): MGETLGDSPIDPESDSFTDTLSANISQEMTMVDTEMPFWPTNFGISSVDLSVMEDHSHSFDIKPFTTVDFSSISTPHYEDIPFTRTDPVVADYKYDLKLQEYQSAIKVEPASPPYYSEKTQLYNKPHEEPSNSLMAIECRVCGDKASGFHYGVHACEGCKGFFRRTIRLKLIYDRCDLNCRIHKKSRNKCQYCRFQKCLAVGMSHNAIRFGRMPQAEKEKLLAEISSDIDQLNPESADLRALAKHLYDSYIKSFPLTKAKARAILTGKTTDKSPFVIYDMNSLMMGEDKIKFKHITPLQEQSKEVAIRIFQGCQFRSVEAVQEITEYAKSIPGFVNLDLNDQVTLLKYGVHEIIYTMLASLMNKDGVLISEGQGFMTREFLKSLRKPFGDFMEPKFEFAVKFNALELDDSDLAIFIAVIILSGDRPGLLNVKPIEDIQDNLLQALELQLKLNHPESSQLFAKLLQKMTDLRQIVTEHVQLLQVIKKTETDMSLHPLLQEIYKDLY
Method in brief: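 GeneBLAzer PPAR-gamma-UAS-bla HEK293 cells in 1% charcoal/dextran-treated FBS medium were treated 16 h at 37 C with compounds. Beta-lactamase activity was read by CCF4 ratio (460/530 nm). Response was normalized to 2 uM rosiglitazone (100%) and DMSO, then Hill-fitted for EC50 and efficacy.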

[16] = target: Peroxisome proliferator-activated receptor gamma (Homo sapiens) (UniProt P37231); assay: qHTS assay for small molecule antagonists of peroxisome proliferator-activated receptor gamma signaling (AID 588537; active means well fitted inhibition curve with a large enough effect in the signal ratio, with a control signal flat, not every such curve was filed as active; the % refers to the signal ratio;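 further: reporter cells co-stimulated with 50 nM rosiglitazone agonist during compound treatment; % of control where 0% means no effect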)
Method in brief: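 Step one: plate 3000 HEK293 UAS-bla cells per well in medium with 1% stripped serum and hold 6-6.5 h at 37 C. Step two: add compound and 50 nM agonist for 16 h. Step three: CCF4 loading, fluorescence read.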

[17] = qHTS assay for small molecule agonists of the antioxidant response element (ARE) signaling pathway measured by Nrf2-dependant transcriptional activity (AID 720636; active means well fitted curve in the direction sought with a large enough effect in the repeat runs; an effect the other way counts as inactive or inconclusive; further: potency means the concentration at half of the fitted maximal effect;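 on activation: HepG2 cells with an ARE-driven luciferase reporter; % of control where 0% means no effect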)
Method in brief: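 Cells: ARE-luc HepG2 with Nrf2-responsive luciferase. Medium contained 1% dialyzed FBS. Compound exposure lasted 16 hr at 37 C and 5% CO2, followed by ONE-Glo luciferase detection.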

[18] = target: Retinoic acid receptor RXR-alpha (Homo sapiens) (UniProt P19793); assay: qHTS assay for small molecule agonists of retinoid X receptor alpha signaling (AID 588544);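 further: 0% = DMSO basal wells and 100% = reference agonist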
[19] = qHTS assay for environmental chemicals that activate the Aryl hydrocarbon Receptor (AhR) signaling pathway (AID 651777; active means well fitted curve in the direction sought with a large enough effect; an effect the other way counts as inactive or inconclusive; further: % of control where 0% means no effect; nearly all actives have a fitted effect of over 15% in size); conditions: 1A2-DRE human hepatoma cells, luciferase, 24 h; activation: stronger effect = higher value
Method in brief: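 1A2-DRE human hepatoma reporter line; 1,200 cells/well; cmpd or DMSO 24 h, 37 C/5% CO2; One-Glo 30 min RT; luciferase lum.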

[20] = target: Nuclear receptor subfamily 1 group I member 2 (Rattus norvegicus) (UniProt Q9R1A7); assay: qHTS assay for small molecule activators of the rat pregnane X receptor (rPXR) signaling pathway (AID 651751; call rule not given here; further: 0% is about no effect); conditions: rPXR reporter cells, luciferase (One-Glo), 24 h
Nuclear receptor subfamily 1 group I member 2 (Rattus norvegicus), sequence (Q9R1A7 whole entry, looked up): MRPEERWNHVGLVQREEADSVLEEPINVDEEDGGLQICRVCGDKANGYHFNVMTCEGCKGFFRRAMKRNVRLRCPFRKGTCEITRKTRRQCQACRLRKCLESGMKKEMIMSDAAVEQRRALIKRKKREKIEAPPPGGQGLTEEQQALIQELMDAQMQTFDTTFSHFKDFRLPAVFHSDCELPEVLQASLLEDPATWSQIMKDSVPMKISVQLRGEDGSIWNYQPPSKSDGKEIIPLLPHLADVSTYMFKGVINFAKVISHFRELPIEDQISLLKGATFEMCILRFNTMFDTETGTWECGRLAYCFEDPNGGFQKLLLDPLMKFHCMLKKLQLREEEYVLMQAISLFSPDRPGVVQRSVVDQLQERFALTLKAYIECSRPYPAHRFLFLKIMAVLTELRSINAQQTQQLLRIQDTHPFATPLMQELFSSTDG

Peroxisome proliferator-activated receptor delta (Homo sapiens), sequence (Q03181 whole entry, looked up): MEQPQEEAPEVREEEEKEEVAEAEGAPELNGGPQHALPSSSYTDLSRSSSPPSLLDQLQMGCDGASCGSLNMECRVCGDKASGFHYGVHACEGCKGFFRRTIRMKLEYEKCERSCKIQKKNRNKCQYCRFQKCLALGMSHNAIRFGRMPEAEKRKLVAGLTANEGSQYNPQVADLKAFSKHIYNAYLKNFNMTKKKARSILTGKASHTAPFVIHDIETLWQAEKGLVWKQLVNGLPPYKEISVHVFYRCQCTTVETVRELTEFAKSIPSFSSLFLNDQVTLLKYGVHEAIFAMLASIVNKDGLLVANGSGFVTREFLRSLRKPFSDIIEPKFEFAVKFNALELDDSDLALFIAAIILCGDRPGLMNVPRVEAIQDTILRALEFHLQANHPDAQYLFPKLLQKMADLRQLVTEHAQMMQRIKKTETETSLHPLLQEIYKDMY

O=C(Nc1ccccc1)Nc1cnns1
-10.7%: max response [2]
1.32%: max response [7]
inactive: outcome [1] | Potency [3] | Potency [4] | outcome [5] | Potency [6] | max response [8] -46.6% | activation [9] 2.3% | max response [10] 0.0118% | max response [11] -2.01% | max response [12] -16.6% | Potency [13]

COP(=O)(OC)OC(Br)C(Cl)(Cl)Br (centres undefined)
-79.2%: max response [2]
active: Potency [15] 22.4 µM | Potency [4] 44.7 µM | Potency [17] 68.6 µM
inactive: activation [14] -8% | outcome [1] | Potency [3] | Potency [16] | outcome [5] | Potency [6] | max response [10] -1.63% | max response [11] -24% | Potency [13]

CCOc1nc(F)cc2nc(S(=O)(=O)Nc3c(Cl)cccc3Cl)nn12
6.95%: max response [7]
23.2%: max response [2]
inactive: activation [14] 0.859% | outcome [1] | Potency [3] | Potency [16] | Potency [4] | outcome [5] | Potency [18] | Potency [6] | max response [8] -25.7% | activation [9] 1.78% | activation [19] -0.921% | max response [10] -2.41% | Potency [17] | max response [11] -9.33% | max response [12] -11.2% | Potency [13] | max response [20] 1.99%

CC(C)(C)C(O)C(Oc1ccc(-c2ccccc2)cc1)n1cncn1 (centres undefined)
-42.4%: max response [2]
inactive: Potency [3] | Potency [15] | Potency [4] | outcome [5] | Potency [6] | activation [9] 6.28% | activation [19] 0.741% | max response [10] 1.37% | Potency [17] | max response [11] -1.48% | max response [12] -21.2% | Potency [13]

CCOP(=O)(NC(C)C)Oc1ccc(S(C)(=O)=O)c(C)c1 (centres undefined)
-11.4%: max response [7]
inactive: activation [14] 2.64% | Potency [15] | Potency [16] | Potency [4] | outcome [5] | Potency [6] | max response [8] 6.87% | activation [9] 0.006% | max response [10] -2.16% | Potency [17] | max response [11] -4.32% | max response [12] -9.88% | Potency [13] | max response [20] 4.77%

O=C(Nc1ccccc1)Nc1ccnc(Cl)c1
inactive: activation [14] -0.972% | Potency [15] | Potency [16] | Potency [4] | outcome [5] | Potency [6] | activation [9] 4.1% | activation [19] 11% | max response [10] -0.317% | Potency [13] | max response [20] 9.67%
